Experimental data from PubChem BioAssay.

System: not listed separately
Assay: small-molecule microarray binders of probe aLefty2, primary screen, biochemical, biotinylated probe, 635/667 nm fluorescence (AID 1094);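 further: score merges spot fluorescence near 667 nm with spot signal-to-noise ratio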
Settings: higher = more signal

Structure (SMILES)	composite z-score
CC(C)CNC(=O)[C@@]1(C)c2ccccc2C(=O)N(Cc2cc(F)cc(C(F)(F)F)c2)[C@H]1c1ccc(CO)cc1	-0.0172
NCCCC[C@@H]1NC(=O)[C@H]2C[C@@H](C(=O)O)[C@@H](c3cccc(OCCO)c3)N2C1=O	0.781
CC(C)C[C@@H]1NC(=O)[C@H]2C[C@@H](C(=O)NCCCCCNC(=O)CS)[C@@H](c3ccc(O)cc3)N2C1=O	-0.077
CO[C@H]1O[C@H](CO)[C@@H](OC(=O)Nc2ccccc2)[C@@H]2OC(=O)[C@H](Cc3ccccc3)C/C=C/C[C@@H](Cc3ccccc3)C(=O)O[C@@H]12	-0.104
CC(C)CNC(=O)[C@@H]1c2ccccc2C(=O)N(Cc2ccccc2Cl)[C@H]1c1ccc(CO)cc1	0.0529
CCc1cccc(NC(=O)O[C@H]2[C@H](OC(=O)Nc3ccc4c(c3)OCO4)[C@H](OC(=O)Nc3ccc4c(c3)OCO4)[C@@H](OC)O[C@@H]2CO)c1	0.0386
CCN(CC)c1ccc(N2CC=CC34O[C@@H]5C=CCOC(=O)[C@@H]5[C@H]3C(=O)N(CCCO)[C@@H]4C2=O)cc1 (some centres not stated)	-0.139
C=C(CCCC)/C(=C/C[C@H](OC(C)=O)c1cccc(OCCO)c1)c1cc(C(=O)OC)ccc1OC	-0.101
C=C(COC)/C(=C/C[C@H](OC(=O)c1ccncc1)c1ccc(OCCO)cc1)c1cc(C(=O)OC)ccc1OC	-0.0337
NC(=O)NCC#Cc1ccc2c(c1)[C@]1(C(=O)N2)[C@H](C(=O)Nc2nc3ccccc3s2)[C@H]2C(=O)O[C@H](c3ccccc3)[C@H](c3ccccc3)N2[C@@H]1c1ccc(OCCO)cc1	-0.0616
C=CCNC(=O)[C@H]1[C@@H]2C(=O)O[C@@H](c3ccccc3)[C@@H](c3ccccc3)N2[C@@H](c2ccc(O)cc2)[C@]12C(=O)Nc1ccc(C#CC3=CCCCC3)cc12	0.384
C=CCC(OC(C)=O)[C@@H]1[C@@H](N(Cc2cccc3ccccc23)C(=O)c2ccc(-c3ccccc3)cc2)c2cc(OCCCO)ccc2N1C(=O)c1ccc2ccccc2n1 (some centres not stated)	0.157
O=C1c2ccccc2[C@](Cc2ccccc2I)(C(=O)O)[C@H](c2ccc(CO)cc2)N1Cc1ccccc1	0.0299
CC(C)[C@@H](C(=O)O)n1cc(-c2ccccc2)nn1	-0.0623
C/C=C/CN(C(=O)C#Cc1ccccc1)[C@H](CO[Si](C)(C)C(C)(C)C)c1ccccc1	-0.192
COCCOC(=O)N1C(=O)[C@@]2(c3cc(C#CCCO)ccc31)[C@H](c1ccc(O)cc1)N1[C@H](c3ccccc3)[C@H](c3ccccc3)OC(=O)[C@H]1[C@@H]2C(=O)N1CCc2cc(OC)c(OC)cc2C1	-0.0616
Cc1ccc(S[C@]2(C(=O)NC3CC3)CC(=O)N(Cc3cc(C(F)(F)F)cc(C(F)(F)F)c3)[C@@H]2c2ccc(CO)cc2I)cc1	-0.242
C[N+](C)(C)CCCC[C@@H]1NC(=O)[C@H]2C[C@@H](C(=O)NCCCCCNC(=O)CS)[C@@H](c3ccc(O)cc3)N2C1=O	-0.134
CC[C@H](C)C(=O)O[C@H]1CC[C@]2(C)C3=C(CCC2C1(C)C)[C@]1(C)CC[C@H]([C@H](C)CCCC(C)C)[C@@]1(C)CC3 (some centres not stated)	-0.108
COCCOC(=O)N1C(=O)[C@@]2(c3cc(C#CCC(C(=O)OC)C(=O)OC)ccc31)[C@H](C(=O)N1CCCCCCC1)[C@H]1C(=O)O[C@H](c3ccccc3)[C@H](c3ccccc3)N1[C@@H]2c1ccccc1OCCO	1.82
C=CCOC(=O)[C@H]1[C@@H]2C(=O)O[C@@H](c3ccccc3)[C@@H](c3ccccc3)N2[C@@H](c2ccc(OCCOC(=O)[C@H]3C[C@H]4C(=O)NCC(=O)N4[C@H]3c3ccc(O)cc3)cc2)[C@]12C(=O)Nc1ccc(I)cc12	-0.148
CC#CCO[Si](C#CCCCCCC)(C(C)C)C(C)C	0.137
CC(c1ccccc1)C(O)C1C=CC2C(=O)N(c3ccccc3)C(=O)C2N1Nc1ccc(C#N)cc1 (configuration not stated)	0.123
O=C1c2ccccc2[C@@]2(Cc3ccccc3N(Cc3ccccc3)C2=O)[C@H](c2ccc(CO)cc2)N1Cc1ccccc1	-0.0321
CC(C)CNC(=O)[C@@H]1c2ccccc2C(=O)N(CC23CC4CC(CC(C4)C2)C3)[C@H]1c1ccc(CO)cc1	-0.121

System: Noggin (protein binding on small-molecule microarray)
Assay: Noggin binders on small-molecule microarray, primary screen, biochemical, 635/667 nm fluorescence (AID 1095);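 further: score merges 667 nm feature fluorescence with signal to noise over triplicate slides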
Settings: 635 nm fluorescence, higher = more signal

Structure (SMILES)	composite z-score
COCCOC(=O)N1C(=O)[C@@]2(c3cc(C#CCNC(N)=O)ccc31)[C@H](C(=O)NC[C@H](O)c1ccccc1)[C@H]1C(=O)O[C@H](c3ccccc3)[C@H](c3ccccc3)N1[C@@H]2c1ccc(OCCO)cc1	0.683
COC(=O)[C@@]1(Cc2ccc(F)cc2)[C@H]2c3cc(C(=O)N(C)C)n(CCn4cc([N+](=O)[O-])nc4C)c3C[C@H]2CN1C(=O)c1ccccc1	-0.885
CN(C)CCCCNC(=O)[C@H]1C[C@H]2C(=O)N[C@@H](Cc3ccccc3)C(=O)N2[C@H]1c1cccc(OCCO)c1	0.622
CCCCN1CC=CC23O[C@@H]4/C=C\CCC(C)OC(=O)C4[C@H]2C(=O)N(C(C)CO)[C@@H]3C1=O (some centres not stated)	-0.422
CCCCC(=C=CC[C@@H](O)c1cccc(OCCO)c1)CCO	-0.0301
CN1C=C(C(=O)OCCS(C)(=O)=O)C(C(=O)OCCS(C)(=O)=O)=CC(CCCO)=CC1c1ccc(CN2CCCC2)cc1 (configuration not stated)	0.845
C#CCN(C/C=C/c1ccccc1)[C@H](CO[Si](C)(C)C(C)(C)C)c1ccccc1	-0.0154
O=C1O[C@H](c2ccccc2)[C@H](c2ccccc2)N2[C@H]1[C@@H](C(=O)N1CCN(c3ncccn3)CC1)[C@]1(C(=O)Nc3ccccc31)[C@H]2c1ccc(O)cc1	0.0775
[N-]=[N+]=NCc1ccccc1[C@@H]1OC(c2ccc(OCCCO)cc2)=N[C@]1(Cc1ccccc1)C(=O)NCc1ccccc1	-0.0171
C=CCOC(=O)[C@H]1[C@@H]2C(=O)O[C@@H](c3ccccc3)[C@@H](c3ccccc3)N2[C@@H](c2ccc(OCCOC(=O)[C@@H]3C[C@@H]4C(=O)N[C@@H](CC(C)C)C(=O)N4[C@@H]3c3ccc(O)cc3)cc2)[C@]12C(=O)Nc1ccc(I)cc12	1.23
CC(C)CNC(=O)[C@@]1(C)c2ccccc2C(=O)N(Cc2cc(F)cc(C(F)(F)F)c2)[C@H]1c1ccc(CO)cc1	0.602
NCCCC[C@@H]1NC(=O)[C@H]2C[C@@H](C(=O)O)[C@@H](c3cccc(OCCO)c3)N2C1=O	1.85
CC(C)C[C@@H]1NC(=O)[C@H]2C[C@@H](C(=O)NCCCCCNC(=O)CS)[C@@H](c3ccc(O)cc3)N2C1=O	0.528
CO[C@H]1O[C@H](CO)[C@@H](OC(=O)Nc2ccccc2)[C@@H]2OC(=O)[C@H](Cc3ccccc3)C/C=C/C[C@@H](Cc3ccccc3)C(=O)O[C@@H]12	0.107
CC(C)CNC(=O)[C@@H]1c2ccccc2C(=O)N(Cc2ccccc2Cl)[C@H]1c1ccc(CO)cc1	-1.04
CCc1cccc(NC(=O)O[C@H]2[C@H](OC(=O)Nc3ccc4c(c3)OCO4)[C@H](OC(=O)Nc3ccc4c(c3)OCO4)[C@@H](OC)O[C@@H]2CO)c1	0.795

Structure (SMILES)	composite z-score
CCN(CC)c1ccc(N2CC=CC34O[C@@H]5C=CCOC(=O)[C@@H]5[C@H]3C(=O)N(CCCO)[C@@H]4C2=O)cc1 (some centres not stated)	-0.927
C=C(CCCC)/C(=C/C[C@H](OC(C)=O)c1cccc(OCCO)c1)c1cc(C(=O)OC)ccc1OC	1.04
C=C(COC)/C(=C/C[C@H](OC(=O)c1ccncc1)c1ccc(OCCO)cc1)c1cc(C(=O)OC)ccc1OC	1.01
NC(=O)NCC#Cc1ccc2c(c1)[C@]1(C(=O)N2)[C@H](C(=O)Nc2nc3ccccc3s2)[C@H]2C(=O)O[C@H](c3ccccc3)[C@H](c3ccccc3)N2[C@@H]1c1ccc(OCCO)cc1	0.479
C=CCNC(=O)[C@H]1[C@@H]2C(=O)O[C@@H](c3ccccc3)[C@@H](c3ccccc3)N2[C@@H](c2ccc(O)cc2)[C@]12C(=O)Nc1ccc(C#CC3=CCCCC3)cc12	1
C=CCC(OC(C)=O)[C@@H]1[C@@H](N(Cc2cccc3ccccc23)C(=O)c2ccc(-c3ccccc3)cc2)c2cc(OCCCO)ccc2N1C(=O)c1ccc2ccccc2n1 (some centres not stated)	0.37
O=C1c2ccccc2[C@](Cc2ccccc2I)(C(=O)O)[C@H](c2ccc(CO)cc2)N1Cc1ccccc1	-0.57
CC(C)[C@@H](C(=O)O)n1cc(-c2ccccc2)nn1	0.192
C/C=C/CN(C(=O)C#Cc1ccccc1)[C@H](CO[Si](C)(C)C(C)(C)C)c1ccccc1	-1.01
COCCOC(=O)N1C(=O)[C@@]2(c3cc(C#CCCO)ccc31)[C@H](c1ccc(O)cc1)N1[C@H](c3ccccc3)[C@H](c3ccccc3)OC(=O)[C@H]1[C@@H]2C(=O)N1CCc2cc(OC)c(OC)cc2C1	1.55
Cc1ccc(S[C@]2(C(=O)NC3CC3)CC(=O)N(Cc3cc(C(F)(F)F)cc(C(F)(F)F)c3)[C@@H]2c2ccc(CO)cc2I)cc1	0.502
C[N+](C)(C)CCCC[C@@H]1NC(=O)[C@H]2C[C@@H](C(=O)NCCCCCNC(=O)CS)[C@@H](c3ccc(O)cc3)N2C1=O	0.212
CC[C@H](C)C(=O)O[C@H]1CC[C@]2(C)C3=C(CCC2C1(C)C)[C@]1(C)CC[C@H]([C@H](C)CCCC(C)C)[C@@]1(C)CC3 (some centres not stated)	0.296
COCCOC(=O)N1C(=O)[C@@]2(c3cc(C#CCC(C(=O)OC)C(=O)OC)ccc31)[C@H](C(=O)N1CCCCCCC1)[C@H]1C(=O)O[C@H](c3ccccc3)[C@H](c3ccccc3)N1[C@@H]2c1ccccc1OCCO	1.82
C=CCOC(=O)[C@H]1[C@@H]2C(=O)O[C@@H](c3ccccc3)[C@@H](c3ccccc3)N2[C@@H](c2ccc(OCCOC(=O)[C@H]3C[C@H]4C(=O)NCC(=O)N4[C@H]3c3ccc(O)cc3)cc2)[C@]12C(=O)Nc1ccc(I)cc12	0.895
CC#CCO[Si](C#CCCCCCC)(C(C)C)C(C)C	-2.8
